Source: PubChem BioAssay (Tox21)
Results filed as inconclusive are left out. The source made the active and inactive calls. Unless noted, calls follow the shape of the dose curve; as a rule, active = well fitted curve in the direction sought with a large enough effect in the repeat runs; inconclusive = weak or mixed curves; inactive = no such curve, though single readings can be large; an effect the other way counts as inactive or inconclusive.

Assays:
[1] = qHTS assay to identify small molecule agonists of H2AX - cell viability counter screen (AID 1224847; calls by dose curve; also: nearly all actives have a fitted effect of over 30% in size; also: potency is read from the fitted curve at half-maximal effect;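 as to activity change, negative = cytotoxicity: wild-type CHO-K1 cells; top concentration of the series differs between compounds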)
In short: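 After overnight plating of 1000 CHO-K1 cells per well, a 15-concentration compound series was applied for 3 hr at 37C. Luminescence from CellTiter-Glo, read following 30 min at room temperature, reflected cell viability.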

[2] = qHTS RealTime-Glo MT Cell Viability Assay in HEK293 cells - 32 hour (AID 1224868); also: nearly all actives have a fitted effect of over 50% in size; also: potency is read from the fitted curve at half-maximal effect; as to activity change, negative = cytotoxic: top concentration of the series differs between compounds
In short: (§1)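 Luminescence generated by NanoLuc from substrate produced by living HEK293 cells served as the viability signal. Each value reflects the reading at its stated time point during continuous 40 h compound exposure at 37 C.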

[3] = A CellTox Green Cytotoxicity Assay to monitor cytotoxicity in HEK293 cells - 0 hour (AID 1224869); also: nearly all actives have a fitted effect of over 50% in size
In short: (§2)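 HEK293 cells premixed with CellTox Green dye were seeded at 600 cells/well and left 5 h at 37 C/5% CO2 before pin transfer of 23 nL compound in DMSO. Fluorescence from dye bound to dead-cell DNA was read during 40 h treatment.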

[4] = A CellTox Green Cytotoxicity Assay to monitor cytotoxicity in HEK293 cells - 40 hour (AID 1224871); also: nearly all actives have a fitted effect of over 45% in size; also: potency is read from the fitted curve at half-maximal effect
In short: as §2

[5] = qHTS RealTime-Glo MT Cell Viability Assay in HEK293 cells - 16 hour (AID 1224872); also: nearly all actives have a fitted effect of over 50% in size; also: potency is read from the fitted curve at half-maximal effect; as to activity change, negative = cytotoxicity: top concentration of the series differs between compounds
In short: as §1

[6] = qHTS RealTime-Glo MT Cell Viability Assay in HEK293 cells - 40 hour (AID 1224874); settings: RealTime-Glo luminescence; max response: stronger effect = lower value; also: nearly all actives have a fitted effect of over 50% in size; also: potency is read from the fitted curve at half-maximal effect
In short: (§3)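 HEK293 cells mixed with RealTime-Glo reagents (NanoLuc plus cell-permeant prosubstrate) at 600 cells/well, preincubated 5 h at 37 C/5% CO2, then given 23 nL compound in DMSO. Nonlytic luminescence from viable cells was read at 0, 8, 16, 24, 32 and 40 h.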

[7] = A CellTox Green Cytotoxicity Assay to monitor cytotoxicity in HEK293 cells - 24 hour (AID 1224875); also: nearly all actives have a fitted effect of over 45% in size; also: potency is read from the fitted curve at half-maximal effect
In short: as §2

[8] = A CellTox Green Cytotoxicity Assay to monitor cytotoxicity in HepG2 cells - 16 hour (AID 1224876); also: nearly all actives have a fitted effect of over 45% in size; also: potency is read from the fitted curve at half-maximal effect
In short: (§4)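 HepG2 cells were seeded together with the CellTox Green dye at 600 cells/well, left 5 h at 37 C/5% CO2, then given compounds in DMSO. Fluorescence from dye bound to dead-cell DNA was read repeatedly over 40 h of treatment at 37 C.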

[9] = A CellTox Green Cytotoxicity Assay to monitor cytotoxicity in HepG2 cells - 24 hour (AID 1224878); also: nearly all actives have a fitted effect of over 45% in size; also: potency is read from the fitted curve at half-maximal effect
In short: as §4

[10] = A CellTox Green Cytotoxicity Assay to monitor cytotoxicity in HepG2 cells - 40 hour (AID 1224879); also: nearly all actives have a fitted effect of over 40% in size; also: potency is read from the fitted curve at half-maximal effect
In short: as §4

[11] = qHTS RealTime-Glo MT Cell Viability Assay in HEK293 cells - 0 hour (AID 1224880); also: nearly all actives have a fitted effect of over 45% in size; also: potency is read from the fitted curve at half-maximal effect; as to activity change, negative = cytotoxicity: top concentration of the series differs between compounds
In short: as §3

[12] = A CellTox Green Cytotoxicity Assay to monitor cytotoxicity in HEK293 cells - 32 hour (AID 1224881); also: nearly all actives have a fitted effect of over 40% in size; also: potency is read from the fitted curve at half-maximal effect
In short: as §2

[13] = qHTS assay to identify small molecule agonists of the hypoxia (HIF-1) signaling pathway (AID 1224846; active = well fitted activation curve with a large enough effect in the signal ratio in the repeat runs, not every such curve was filed as active; the % refers to the signal ratio)
In short: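 HRE-bla ME-180 cells (beta-lactamase reporter under hypoxia response element) were plated at 2,000 cells/well in medium with 0.5% dialyzed FBS, rested 5 hrs, then given compounds in DMSO for 17 hrs at 37C, 5% CO2. Reporter induction was read with CCF4-AM FRET substrate.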

[14] = qHTS RealTime-Glo MT Cell Viability Assay in HepG2 cells - 40 hour (AID 1224870); also: nearly all actives have a fitted effect of over 50% in size
In short: (§5)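 HepG2 cells mixed with RealTime-Glo MT reagents (NanoLuc plus cell-permeant prosubstrate) were seeded at 600 cells/well, incubated 5 h at 37 C/5% CO2, then pinned with compounds in DMSO; nonlytic luminescence tracked viability during 40 h treatment.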

[15] = qHTS RealTime-Glo MT Cell Viability Assay in HepG2 cells - 8 hour (AID 1224873); also: nearly all actives have a fitted effect of over 55% in size
In short: as §5

[16] = qHTS assay to identify small molecule agonists of the estrogen related receptor (ERR) signaling pathway from Tox21 library (AID 1224849; calls by dose curve; also: nearly all actives have a fitted effect of over 15% in size); settings: ERR reporter cell line, ONE-Glo luciferase, 18 h; at 92.4 µM (top of the series) unless noted
In short: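 ERR reporter cell line (NTP) seeded, rested 6 h at 37 C/5% CO2, then pinned with Tox21 compounds in DMSO. After 18 h at 37 C, ONE-Glo luciferase luminescence was read following 30 min at room temperature.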

[17] = qHTS RealTime-Glo MT Cell Viability Assay in HepG2 cells - 32 hour (AID 1224877); also: nearly all actives have a fitted effect of over 55% in size
In short: (§6)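 Tox21 10K library screened in qHTS format on HepG2 cells carrying RealTime-Glo reagents. Compounds were added after a 5 h preincubation, and the luminescent signal from continuous culture was measured repeatedly during 40 h treatment.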

[18] = qHTS RealTime-Glo MT Cell Viability Assay in HepG2 cells - 24 hour (AID 1224867); also: nearly all actives have a fitted effect of over 50% in size
In short: as §6

[19] = qHTS assay to identify small molecule antagonists of the estrogen related receptor (ERR) signaling pathway from Tox21 library (AID 1224848); also: nearly all actives have a fitted effect of over 50% in size; also: potency is read from the fitted curve at half-maximal effect
In short: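 Screening used an ERR reporter line supplied by NTP, exposed for 18 h at 37 C to library compounds delivered in DMSO. Signal was luciferase luminescence developed with ONE-Glo at room temperature for 30 min.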
% is scaled to controls: 0 for no effect and ±100 for the full control effect.

CCCCCCCCCc1ccc(OCCOCCO)cc1
inactive: Potency [3] | Potency [11]
active: Potency [1] 37.6 µM | Potency [2] 1.15 µM | Potency [4] 13 µM | Potency [5] 1.45 µM | Potency [6] 1.03 µM | Potency [7] 14.5 µM | Potency [8] 20.5 µM | Potency [9] 18.3 µM | Potency [10] 20.5 µM | Potency [12] 14.5 µM

CCOc1ccc(N=Nc2ccc(/C=C/c3ccc(N=Nc4ccc(OCC)cc4)cc3S(=O)(=O)O)c(S(=O)(=O)O)c2)cc1
inactive: Potency [13] | Potency [1] | Potency [2] | Potency [3] | Potency [14] | Potency [4] | Potency [5] | Potency [15] | max response [6] -1.09% | Potency [8] | Potency [9] | Potency [10] | Potency [11] | Potency [12]

c1ccc(-c2ccccn2)nc1
inactive: Potency [1] | activity change, positive = activation [16] -20.5% | Potency [2] | Potency [3] | Potency [14] | Potency [4] | Potency [5] | Potency [15] | max response [6] -0.479% | Potency [17] | Potency [9] | Potency [10] | Potency [11] | Potency [12]

COc1ccc(S(=O)(=O)N2C(=O)[C@@](c3ccccc3OC)(N3C[C@H](O)C[C@H]3C(=O)N(C)C)c3cc(Cl)ccc32)c(OC)c1
inactive: Potency [13] | Potency [3] | Potency [4] | Potency [8] | Potency [9] | Potency [10] | Potency [11] | Potency [12]
active: Potency [2] 49 µM | Potency [6] 49 µM

C[N+]1(C)CCC(OC(=O)C(O)(c2ccccc2)C2CCCC2)C1 (stereo unspecified)
active: Potency [7] 23.9 µM
inactive: Potency [1] | Potency [18] | Potency [2] | Potency [14] | Potency [5] | Potency [15] | max response [6] 3.92% | Potency [8] | Potency [17] | Potency [9] | Potency [10] | Potency [11]

CC(C)CC(=O)C1C(=O)c2ccccc2C1=O
inactive: Potency [13] | activity change, positive = activation [16] -53.7% | Potency [18] | Potency [2] | Potency [3] | Potency [14] | Potency [4] | Potency [5] | Potency [15] | max response [6] 0.634% | Potency [7] | Potency [8] | Potency [17] | Potency [9] | Potency [10] | Potency [11] | Potency [12]
active: Potency [19] 30.6 µM

OC(CN1CCC(Cc2ccc(F)cc2)CC1)c1ccc(Cl)cc1 (stereo unspecified)
inactive: Potency [13] | Potency [3]
active: Potency [2] 10.7 µM | Potency [4] 21.3 µM | Potency [5] 9.52 µM | Potency [6] 9.52 µM | Potency [9] 21.3 µM | Potency [10] 23.9 µM | Potency [12] 21.3 µM

C/C=C/C(=O)CC
inactive: activation [13] -0.782% [at 15.8 µM] | activity change, negative = cytotoxicity [1] 0.284% [at 31.6 µM] | activity change, negative = cytotoxic [2] 1.19% [at 15.8 µM] | cytotoxicity [3] 1.29% [at 15.8 µM] | activity change, negative = cytotoxic [14] 1.82% [at 15.8 µM] | activity change, negative = cytotoxicity [5] 1.69% [at 15.8 µM] | viability change, negative = cytotoxic [15] 1.2% [at 15.8 µM] | max response [6] 4.11% | cytotoxicity increase [8] -0.573% [at 15.8 µM] | activity change, negative = cytotoxic [17] 0.591% [at 15.8 µM] | cytotoxicity [9] 1.31% [at 15.8 µM] | activity change, negative = cytotoxicity [11] 9.44% [at 15.8 µM]

C=CC(=O)OCCOCCOC(=O)C=C
inactive: Potency [19] | Potency [3] | Potency [11]
active: activity change, positive = activation [16] -74.8% | Potency [2] 34.8 µM | Potency [6] 31 µM | Potency [10] 49.2 µM

C[N+](C)(C)CCOC(=O)CCC(=O)OCC[N+](C)(C)C
inactive: Potency [1] | Potency [18] | Potency [2] | Potency [3] | Potency [14] | Potency [4] | Potency [5] | Potency [15] | max response [6] 3.39% | Potency [7] | Potency [8] | Potency [17] | Potency [9] | Potency [10] | Potency [11] | Potency [12]

N=c1ccn2c(n1)O[C@H]1[C@H](O)[C@@H](CO)O[C@H]12
active: Potency [10] 54.9 µM
inactive: Potency [13] | Potency [19] | activity change, positive = activation [16] -6.33% | Potency [18] | Potency [2] | Potency [3] | Potency [14] | Potency [4] | Potency [15] | max response [6] 22.1% | Potency [7] | Potency [17] | Potency [11] | Potency [12]

CCN(CC)CCOC(=O)C(c1ccccc1)C1CCCCC1 (stereo unspecified)
active: Potency [1] 49.2 µM | Potency [4] 21.3 µM | Potency [9] 23.9 µM | Potency [10] 21.3 µM | Potency [12] 23.9 µM
inactive: Potency [13] | Potency [3] | Potency [14] | Potency [15] | Potency [11]

O=C(O)c1ccc(-n2nc(-c3ccccc3O)nc2-c2ccccc2O)cc1
active: Potency [19] 21.1 µM
inactive: activity change, positive = activation [16] -48.9% [at 42.5 µM] | Potency [18] | Potency [3] | Potency [14] | Potency [4] | Potency [5] | Potency [15] | Potency [8] | Potency [17] | Potency [9] | Potency [10] | Potency [11] | Potency [12]

Clc1ccc(Cn2c(CN3CCCC3)nc3ccccc32)cc1
inactive: Potency [1] | Potency [3] | Potency [14] | Potency [15] | Potency [7] | Potency [8] | Potency [17] | Potency [9] | Potency [10] | Potency [11] | Potency [12]

COc1cc2nc(N3CCN(C(=O)C4COc5ccccc5O4)CC3)nc(N)c2cc1OC (stereo unspecified)
inactive: Potency [1] | Potency [18] | Potency [3] | Potency [14] | Potency [4] | Potency [15] | Potency [7] | Potency [8] | Potency [17] | Potency [12]
active: Potency [2] 21.3 µM | Potency [6] 23.9 µM | Potency [9] 23.9 µM | Potency [10] 23.9 µM | Potency [11] 19 µM

CN(C)CCCN1c2ccccc2Sc2ccccc21
active: Potency [9] 26.8 µM | Potency [10] 23.9 µM
inactive: Potency [1] | Potency [19] | activity change, positive = activation [16] 7.95% [at 42.5 µM] | Potency [18] | Potency [2] | Potency [3] | Potency [14] | Potency [4] | Potency [5] | Potency [15] | max response [6] -25.3% | Potency [7] | Potency [17] | Potency [12]

O=S(=O)(Oc1ccc(Cl)cc1)c1ccccc1
inactive: Potency [13] | Potency [19] | activity change, positive = activation [16] -14.7% | Potency [18] | Potency [3] | Potency [14] | Potency [4] | Potency [15] | max response [6] -29.4% | Potency [7] | Potency [8] | Potency [17] | Potency [9] | Potency [10] | Potency [11] | Potency [12]

Cc1ccc(N=Nc2c(O)c(C(=O)O)cc3ccccc23)c(S(=O)(=O)O)c1
inactive: Potency [13] | Potency [18] | Potency [2] | Potency [3] | Potency [14] | Potency [4] | Potency [5] | Potency [15] | max response [6] 1.56% | Potency [8] | Potency [17] | Potency [9] | Potency [11] | Potency [12]
